# Results filed as inconclusive are left out. Active and inactive are the calls of the source. Unless noted, calls come from the whole dose curve; as a rule, active = well fitted curve in the direction sought with a large enough effect; inconclusive = small, poorly fitted or top-dose-only effect, or another doubt; inactive = no such curve, though single readings can be large; an effect the other way counts as inactive or inconclusive.
# How the values were obtained:
# [1] = AP1 Signaling Pathway (AID 357; active = well fitted curve in either direction with a large enough effect, not every such curve was filed as active;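 note: ME-180 reporter cells stimulated with EGF at its EC50 level; % is set by controls: 0 for no effect and ±100 for the full control effect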); conditions: ME-180 (cervical carcinoma) AP-1-bla reporter, EGF-induced, beta-lactamase ratio, 5 h; at 38 µM (top of the series)
# Procedure, shortened: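 AP-1-bla ME-180 cells, Opti-MEM + 0.5% dialyzed FBS, plated overnight 37 °C. Cpd titration + EC50 EGF, 5 h 37 °C. CCF4 2.5 h RT; ex 405, em 460/530 ratio → %activity, AC50.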
# [2] = molecular target: Cytochrome P450 1A2 (Homo sapiens) (UniProt P05177); experiment: p450-cyp1a2 (AID 410; calls by dose curve; note: potency is the fitted concentration of half-maximal effect)
# Procedure, shortened: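 Luminescent demethylation readout: Luciferin-ME (100uM, equal to Km) turned over by 20nM CYP1A2 for 60 min at room temperature after NADPH regeneration addition, following 10 min compound preincubation. Normalization used 57 uM furafylline as full inhibition.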
# [3] = molecular target: Glucocorticoid receptor (Homo sapiens) (UniProt P04150); experiment: GR-GFP Redistribution (AID 450;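 active = compounds whose dose series gives a full or clear partial fitted curve of increased nuclear translocation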; note: potency is the fitted concentration of half-maximal effect); conditions: U2OS GR-GFP nuclear translocation, laser cytometry, 2 h
# [4] = molecular target: Glucocorticoid receptor (Homo sapiens) (UniProt P04150); experiment: GR-EFC Redistribution (AID 451; calls by dose curve; note: potency is the fitted concentration of half-maximal effect); conditions: CHO-K1 GR-EFC translocation, beta-gal luminescence, 2 h
# Procedure, shortened: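 Translocation of GR-ED fusion to nuclear EA restores b-gal, read by luminescence after 1 h room-temperature detection. Engineered CHO-K1 biosensor cells, 1,000/well, exposed 2 h at 37 C to titrations up to 46 uM final.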
# [5] = molecular target: 3',5'-cyclic-AMP phosphodiesterase 4B (Homo sapiens) (UniProt Q07343); experiment: qHTS Assay for Inhibitors of PDE-IV (AID 607; active = well fitted activation curve with a large enough effect in the main read-out, with a control signal flat, not every such curve was filed as active; note: % of control where 0% means no effect)
# Procedure, shortened: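 HEK293 ACTOne cells with CNG channel (1000/well), endogenous PDE4; membrane potential dye, compounds up to 22.9 uM final. Fluorescence Ex 535/Em 590; RO 20-1724 (100 uM final) as reference.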
# [6] = molecular target: Guanine nucleotide-binding protein G(i) subunit alpha-1 (Homo sapiens) (UniProt P63096); experiment: qHTS Assay for Inhibitors of RGS12 GoLoco Motif Activity (Green Fluorophore) (AID 879);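 note: 0% = labeled peptide with Gαi1 and full inhibition = labeled peptide alone without protein; negative values mean loss of peptide binding seen as reduced polarization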
# Procedure, shortened: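 A drop in FITC polarization marked displacement of the FITC-tagged RGS12 GoLoco peptide (10 nM) from Gαi1 (50 nM). Compounds were incubated 10 min at room temperature in Tris pH 7.5 buffer containing 150 mM NaCl, 0.1 mM GDP and 0.05% NP40; unlabeled peptide titration served as control.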
# [7] = molecular target: Cytochrome P450 3A4 (Homo sapiens) (UniProt P08684); experiment: qHTS Assay for Activators of Cytochrome P450 3A4 (AID 885); note: nearly all actives have a fitted effect of over 65% in size
# Procedure, shortened: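 Human CYP3A4 dealkylates Luciferin-PPXE to luciferin, which luciferase detection converts to light. Substrate was at its KM (25uM), buffer 200mM KPO4, reaction 60 min at RT.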
# [8] = molecular target: Cytochrome P450 2C19 (Homo sapiens) (UniProt P33261); experiment: qHTS Assay for Inhibitors and Substrates of Cytochrome P450 2C19 (AID 899); note: % is set by controls: 0 for no effect and ±100 for the full control effect; nearly all actives have a fitted effect of over 60% in size
# Procedure, shortened: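 5nM enzyme + 10uM Luciferin-H EGE (=KM), 50mM KPO4; cpd pin-transferred, 10 min 37C; NADPH regen, 60 min 37C; stopped w/ luciferin detection reagent, 20 min; luminescence. Normalized to 57uM ketoconazole (AC100).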
# [9] = molecular target: Muscarinic acetylcholine receptor M1 (Rattus norvegicus) (UniProt P08482); experiment: qHTS Assay for Antagonists of Acetylcholine Muscarinic M1 Receptor: Kinetic Measurement of Intracellular Calcium Response (AID 943);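 note: Fluo-4 calcium signal as peak divided by basal fluorescence over 4 min; nearly all actives have a fitted effect of over 75% in size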
# Procedure, shortened: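 Antagonism measured as reduction of carbachol-evoked (EC80, 100 nM final) calcium flux in rat M1-CHO cells after 10 min compound exposure. Fluo-4 signal read kinetically; ratio of maximal to basal fluorescence.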
# [10] = molecular target: Pyruvate kinase (Leishmania mexicana) (UniProt Q27686); experiment: qHTS Validation Assay for Inhibitors of Leishmania Mexicana Pyruvate Kinase (AID 945);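 note: 0% = DMSO only neutral control wells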
# Procedure, shortened: (§1)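 Eight-point qHTS titrations; enzyme 0.2 nM LmPYK (E451W mutant); substrates 0.5 mM PEP, 0.1 mM ADP; 7 mM MgCl2; 1 h room temperature; PKLight luminescence normalized to neutral control.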
# [11] = molecular target: Pyruvate kinase (Leishmania mexicana) (UniProt Q27686); experiment: qHTS Validation Assay for Activators of Leishmania Mexicana Pyruvate Kinase (AID 959)
# Procedure, shortened: as §1
# [12] = molecular target: Alpha-galactosidase A (Homo sapiens) (UniProt P06280); experiment: Counterscreen for Glucocerebrosidase Inhibitors: qHTS Assay for Human alpha-Galactosidase at pH 4.5 (AID 992); note: 0% is about no effect
# Procedure, shortened: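 Steps: enzyme (2 nM final), then compound across 0.7 nM to 77 uM, then 80 uM fluorogenic galactopyranoside substrate; incubate 20 min at room temperature; quench at pH 10; measure fluorescence at 365/440 nm.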
# [13] = molecular target: alpha-glucosidase (Oryza sativa, rice) (UniProt Q653V4); experiment: Counterscreen for Glucocerebrosidase Inhibitors: qHTS Assay for Rice alpha-Glucosidase at pH 5.0 (AID 997);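 note: 0% = full activity with enzyme and -100% = basal without enzyme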
# Procedure, shortened: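 Endpoint fluorogenic assay at pH 5.0: compounds (0.7 nM to 77 uM) titrated against 4 nM rice enzyme and 400 uM 4-MU-alpha-glucoside for 20 min at room temperature; NaOH/glycine stop, read ex 365/em 440 nm, Hill-fitted AC50.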
# [14] = qHTS Assay for Lipid Storage Modulators (AID 1519; calls by dose curve; for activity change, negative = inhibition: % is set by controls: 0 for no effect and ±100 for the full control effect); conditions: Drosophila S3 cells, BODIPY lipid droplet/cell ratio, laser cytometry, cells loaded with oleic acid
# Procedure, shortened: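 Cells seeded at 5,000 per well were treated with compounds over a concentration series and loaded with oleic acid (400 uM, as added). Lipid droplet fluorescence (488 nm excitation, 500-530 nm channel) was read by laser-scanning cytometry and normalized to 20 uM Triacsin C.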
# [15] = molecular target: DNA repair nuclease/redox regulator APEX1 (Homo sapiens) (UniProt P27695); experiment: qHTS Validation Assay for Inhibitors of the Human Apurinic/apyrimidinic Endonuclease 1 (APE1) (AID 1705; note: potency is the fitted concentration of half-maximal effect)
# Procedure, shortened: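 Activity read as rising fluorescence (598 nm emission, 525 nm excitation) from incision of a TAMRA/BHQ-2 duplex carrying a THF abasic site (50 nM). Compound and enzyme sat 15 min at RT before substrate start; signal change between first and third 60-s reads.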
# [16] = Counterscreen for APE1 Inhibitors: Fluorescent Dye Displacement Validation Assay (AID 1707); note: potency is the fitted concentration of half-maximal effect
# Procedure, shortened: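 Reaction mixture of 250 nM Thiazole Orange and 50 nM double-stranded abasic-site DNA was dispensed, compounds were pin-transferred, and fluorescence was read at endpoint (480 nm ex, 540 nm em). Reduced fluorescence indicated dye displacement by DNA binding.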
# [17] = molecular target: Endonuclease 4 (Escherichia coli (strain K12)) (UniProt P0A6C1); experiment: Counterscreen for APE1 Inhibitors: qHTS Validation Assay for Inhibitors of Endonuclease IV (AID 1708); note: potency is the fitted concentration of half-maximal effect
# Procedure, shortened: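 Incision of a double-stranded 50 nM TAMRA/BHQ-2 abasic substrate was followed kinetically (525/598 nm, reads every 60 s) after 15 min enzyme–compound preincubation with 2 nM EndoIV in pH 7.5 Tris buffer with MgCl2, DTT and Tween-20; concentration-response format.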
# [18] = qHTS for differential inhibitors of proliferation of Plasmodium falciparum line 7G8 (AID 1815);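 note: parasite growth measured after three days of incubation; plate controls were vehicle wells for no effect and reference inhibitor wells for full effect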
# Sequence of Pyruvate kinase (Leishmania mexicana) (Q27686 2-499 E452W): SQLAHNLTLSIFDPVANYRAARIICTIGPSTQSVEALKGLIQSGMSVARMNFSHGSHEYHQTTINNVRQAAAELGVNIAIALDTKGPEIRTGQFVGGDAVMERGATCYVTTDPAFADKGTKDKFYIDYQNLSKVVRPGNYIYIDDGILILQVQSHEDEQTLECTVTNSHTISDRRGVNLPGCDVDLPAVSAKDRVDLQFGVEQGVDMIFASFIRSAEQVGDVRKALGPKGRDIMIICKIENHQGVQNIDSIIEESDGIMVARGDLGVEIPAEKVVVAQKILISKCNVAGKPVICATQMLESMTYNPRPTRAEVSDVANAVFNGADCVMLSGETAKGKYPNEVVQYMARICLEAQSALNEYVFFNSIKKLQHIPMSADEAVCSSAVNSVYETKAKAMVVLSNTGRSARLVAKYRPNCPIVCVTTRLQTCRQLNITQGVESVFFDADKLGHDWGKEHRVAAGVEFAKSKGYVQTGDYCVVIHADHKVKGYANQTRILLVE
# Sequence of Glucocorticoid receptor (Homo sapiens) (P04150 whole entry, looked up, the tested form may be a part): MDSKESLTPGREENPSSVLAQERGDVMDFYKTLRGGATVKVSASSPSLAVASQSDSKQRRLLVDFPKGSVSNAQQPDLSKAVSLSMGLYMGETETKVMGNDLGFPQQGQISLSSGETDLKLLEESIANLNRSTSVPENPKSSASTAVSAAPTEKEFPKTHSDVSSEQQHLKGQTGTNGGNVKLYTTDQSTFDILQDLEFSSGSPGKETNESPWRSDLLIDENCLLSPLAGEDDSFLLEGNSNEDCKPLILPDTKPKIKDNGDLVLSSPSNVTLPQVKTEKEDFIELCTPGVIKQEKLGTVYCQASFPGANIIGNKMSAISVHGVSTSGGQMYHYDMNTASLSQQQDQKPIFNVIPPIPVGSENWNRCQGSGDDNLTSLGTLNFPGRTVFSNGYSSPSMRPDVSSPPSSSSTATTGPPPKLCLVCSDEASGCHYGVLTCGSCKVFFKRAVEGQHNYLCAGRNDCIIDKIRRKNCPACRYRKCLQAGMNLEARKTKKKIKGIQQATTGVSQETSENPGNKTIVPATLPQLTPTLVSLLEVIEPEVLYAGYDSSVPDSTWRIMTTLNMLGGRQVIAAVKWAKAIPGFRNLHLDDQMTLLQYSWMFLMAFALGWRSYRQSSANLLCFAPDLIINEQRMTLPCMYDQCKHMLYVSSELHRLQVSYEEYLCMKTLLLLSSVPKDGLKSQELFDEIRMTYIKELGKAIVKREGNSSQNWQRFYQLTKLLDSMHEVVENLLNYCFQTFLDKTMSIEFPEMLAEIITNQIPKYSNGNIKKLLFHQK
# Sequence of Muscarinic acetylcholine receptor M1 (Rattus norvegicus) (P08482 whole entry, looked up): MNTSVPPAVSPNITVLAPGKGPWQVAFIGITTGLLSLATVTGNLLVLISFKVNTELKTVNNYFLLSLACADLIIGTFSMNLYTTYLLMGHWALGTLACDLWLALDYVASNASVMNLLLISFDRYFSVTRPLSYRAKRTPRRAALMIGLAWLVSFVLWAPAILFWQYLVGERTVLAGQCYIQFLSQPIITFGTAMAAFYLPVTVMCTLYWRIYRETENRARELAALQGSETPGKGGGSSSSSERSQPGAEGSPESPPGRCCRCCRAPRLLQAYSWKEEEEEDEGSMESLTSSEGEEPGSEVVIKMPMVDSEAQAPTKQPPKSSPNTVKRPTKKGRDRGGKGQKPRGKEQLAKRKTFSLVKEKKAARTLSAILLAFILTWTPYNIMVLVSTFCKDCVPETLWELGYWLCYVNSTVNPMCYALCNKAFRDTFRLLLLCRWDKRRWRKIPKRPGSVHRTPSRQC
# Sequence of Cytochrome P450 3A4 (Homo sapiens) (P08684 whole entry, looked up): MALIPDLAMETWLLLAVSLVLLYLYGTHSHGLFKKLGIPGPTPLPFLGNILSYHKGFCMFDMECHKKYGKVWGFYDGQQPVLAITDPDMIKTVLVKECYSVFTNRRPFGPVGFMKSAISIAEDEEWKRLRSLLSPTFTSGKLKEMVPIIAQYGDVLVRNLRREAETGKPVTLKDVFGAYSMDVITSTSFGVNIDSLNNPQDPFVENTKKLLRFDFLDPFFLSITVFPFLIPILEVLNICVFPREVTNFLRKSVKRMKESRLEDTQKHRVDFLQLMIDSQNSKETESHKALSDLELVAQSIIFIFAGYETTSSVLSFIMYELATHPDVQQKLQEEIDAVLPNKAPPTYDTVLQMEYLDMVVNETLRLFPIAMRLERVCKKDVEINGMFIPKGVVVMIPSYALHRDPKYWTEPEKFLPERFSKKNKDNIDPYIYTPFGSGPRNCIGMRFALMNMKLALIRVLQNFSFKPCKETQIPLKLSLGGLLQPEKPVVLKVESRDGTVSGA
# Sequence of Alpha-galactosidase A (Homo sapiens) (P06280 whole entry, looked up): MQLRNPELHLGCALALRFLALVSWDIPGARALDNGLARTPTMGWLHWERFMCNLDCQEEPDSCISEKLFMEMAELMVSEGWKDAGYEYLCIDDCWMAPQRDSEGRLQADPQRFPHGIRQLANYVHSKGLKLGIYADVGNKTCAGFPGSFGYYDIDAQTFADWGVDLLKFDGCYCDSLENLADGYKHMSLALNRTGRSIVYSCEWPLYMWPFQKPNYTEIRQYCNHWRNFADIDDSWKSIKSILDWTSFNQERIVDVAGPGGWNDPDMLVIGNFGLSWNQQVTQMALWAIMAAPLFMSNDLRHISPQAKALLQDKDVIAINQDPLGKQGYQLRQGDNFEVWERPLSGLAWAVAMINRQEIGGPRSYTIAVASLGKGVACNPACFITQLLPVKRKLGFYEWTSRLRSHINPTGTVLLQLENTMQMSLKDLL
# Sequence of DNA repair nuclease/redox regulator APEX1 (Homo sapiens) (P27695 whole entry, looked up): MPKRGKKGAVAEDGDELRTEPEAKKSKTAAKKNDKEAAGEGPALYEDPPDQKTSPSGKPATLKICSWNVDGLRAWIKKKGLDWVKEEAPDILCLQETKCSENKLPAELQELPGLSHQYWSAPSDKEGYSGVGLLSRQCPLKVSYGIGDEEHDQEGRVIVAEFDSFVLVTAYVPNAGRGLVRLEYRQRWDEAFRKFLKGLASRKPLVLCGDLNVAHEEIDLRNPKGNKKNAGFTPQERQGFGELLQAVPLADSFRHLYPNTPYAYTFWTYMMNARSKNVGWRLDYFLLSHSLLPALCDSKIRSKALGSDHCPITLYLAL
# Sequence of Guanine nucleotide-binding protein G(i) subunit alpha-1 (Homo sapiens) (P63096 whole entry, looked up): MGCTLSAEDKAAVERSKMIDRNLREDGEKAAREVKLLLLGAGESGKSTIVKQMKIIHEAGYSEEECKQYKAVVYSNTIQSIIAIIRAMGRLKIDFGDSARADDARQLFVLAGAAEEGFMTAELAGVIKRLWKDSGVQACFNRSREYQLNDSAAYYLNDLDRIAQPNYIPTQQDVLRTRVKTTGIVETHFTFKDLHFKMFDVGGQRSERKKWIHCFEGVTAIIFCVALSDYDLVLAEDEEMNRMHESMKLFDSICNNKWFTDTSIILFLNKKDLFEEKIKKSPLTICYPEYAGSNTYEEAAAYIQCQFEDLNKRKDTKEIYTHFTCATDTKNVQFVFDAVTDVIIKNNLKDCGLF
# Sequence of Cytochrome P450 1A2 (Homo sapiens) (P05177 whole entry, looked up): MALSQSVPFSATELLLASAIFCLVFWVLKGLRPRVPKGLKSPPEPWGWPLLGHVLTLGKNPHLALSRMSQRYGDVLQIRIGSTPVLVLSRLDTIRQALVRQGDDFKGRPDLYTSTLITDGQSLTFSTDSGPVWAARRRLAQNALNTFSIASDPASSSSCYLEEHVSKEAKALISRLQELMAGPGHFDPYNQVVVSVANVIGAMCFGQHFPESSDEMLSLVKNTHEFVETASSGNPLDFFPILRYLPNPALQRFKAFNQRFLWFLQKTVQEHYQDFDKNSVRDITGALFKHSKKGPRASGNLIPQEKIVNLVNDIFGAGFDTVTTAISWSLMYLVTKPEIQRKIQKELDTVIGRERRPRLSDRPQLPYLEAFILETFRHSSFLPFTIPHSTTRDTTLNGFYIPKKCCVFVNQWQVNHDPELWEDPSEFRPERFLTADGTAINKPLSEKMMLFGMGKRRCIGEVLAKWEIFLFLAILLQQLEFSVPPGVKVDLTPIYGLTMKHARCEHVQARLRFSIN
# Sequence of 3',5'-cyclic-AMP phosphodiesterase 4B (Homo sapiens) (Q07343 whole entry, looked up): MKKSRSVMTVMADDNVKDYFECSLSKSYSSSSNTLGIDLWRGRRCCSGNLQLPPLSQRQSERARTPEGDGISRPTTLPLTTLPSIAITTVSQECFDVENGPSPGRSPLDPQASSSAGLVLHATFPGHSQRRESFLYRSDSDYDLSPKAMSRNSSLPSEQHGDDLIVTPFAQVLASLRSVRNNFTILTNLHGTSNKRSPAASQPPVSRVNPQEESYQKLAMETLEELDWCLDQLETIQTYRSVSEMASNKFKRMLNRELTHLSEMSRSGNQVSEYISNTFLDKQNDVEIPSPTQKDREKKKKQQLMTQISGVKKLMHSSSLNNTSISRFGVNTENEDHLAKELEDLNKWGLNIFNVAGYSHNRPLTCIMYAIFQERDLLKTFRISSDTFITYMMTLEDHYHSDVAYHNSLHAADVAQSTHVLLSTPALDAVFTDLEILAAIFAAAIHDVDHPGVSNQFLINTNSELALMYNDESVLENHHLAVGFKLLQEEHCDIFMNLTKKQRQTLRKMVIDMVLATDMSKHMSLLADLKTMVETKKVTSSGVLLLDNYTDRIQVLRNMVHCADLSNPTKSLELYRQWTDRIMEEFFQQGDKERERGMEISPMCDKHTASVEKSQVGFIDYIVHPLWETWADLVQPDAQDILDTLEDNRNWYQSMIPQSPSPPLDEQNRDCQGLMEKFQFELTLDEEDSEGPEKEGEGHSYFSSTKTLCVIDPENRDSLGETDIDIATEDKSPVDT
smiles,measurement,setting,value
Nc1c(S(=O)(=O)O)cc(Nc2ccc(Nc3nc(Cl)nc(Nc4ccc(S(=O)(=O)O)cc4)n3)c(S(=O)(=O)O)c2)c2c1C(=O)c1ccccc1C2=O,"activity change, negative = inhibition",[1],-21.1% (inactive)
same,Potency,[2],15.8 µM (active)
same,Potency,[3],> 46 µM (inactive)
same,Potency,[4],> 46 µM (inactive)
same,Potency,[5],inactive
same,outcome,[6],inactive
same,Potency,[7],inactive
same,Potency,[8],inactive
same,Potency,[9],inactive
same,Potency,[10],inactive
same,Potency,[11],0.631 µM (active)
same,outcome,[12],inactive
same,outcome,[13],inactive
same,"activity change, negative = inhibition",[14]; at 57.5 µM (top of the series),-0.911% (inactive)
same,max response,[14]; measured here: cell count channel max response,-15%
same,max response,[14]; measured here: lipid channel max response,-16.5%
same,Potency,[15],0.251 µM (active)
same,Potency,[16],8.91 µM (active)
same,Potency,[17],3.98 µM (active)
same,Potency,[18],inactive
